Most compounds without a hit are left out; they make up all but 3.9% or so of the library.
HepG2 viability – counter-screen for TGF-b inhibitors: cytotoxicity in HepG2 cells | HepG2 CAGA-GFP viability, ATP luminescence, 18 h | Potency, µM (series often up to 46.1 µM), actives largely listed as cytotoxic | 410,000 compounds, 0.76% hits
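HepG2 CAGA-GFP cells (1000/well, DMEM with 1% FBS) received compound, then TGF-beta at 500 pg/mL final, and were incubated 18 hours at 37 degrees C. Viability was read by CellTiter-Glo luminescence. Media-only wells were set as complete cell-killing and DMSO as no toxicity.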
HT1080 IDH1KD tx – kills HT-1080 cells with IDH1 knockdown; HT-1080 IDH1 knockdown viability, ATP luminescence, 48 h; Potency, µM (doses to about 46.1 µM), most hits filed as cytotoxic; 360,000 compounds, 2% hits; AID 686971
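In this qHTS, HT-1080 cells depleted of IDH1 are exposed for 48 h at 37 °C to compound titrations. Toxicity is scored from CellTiter-Glo luminescence, with DMSO as full viability and medium alone as none.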
ATXN2 expr inh – inhibitors of ATXN2 expression | HEK-293 ATXN2-luciferase reporter, luminescence, 24 h | Potency, µM (titrated, usually from 57 µM), actives largely listed as inhibitors | 360,000 compounds, 0.72% hits | AID 1745845; also: nearly all actives have a fitted effect of over 55% in size
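qHTS (up to 57 uM final) was run with 24 h compound exposure of reporter cells at 37 °C. Each well was multiplexed: SteadyGlo luminescence measured ATXN2-luciferase expression after a fluorogenic Gly-Phe-AFC viability readout (25 uM final).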
S2 tox – reduces viability in counter-screen for ATXN expression inhibitors | S2 cells (HEK-293 line with an ATXN2-luciferase reporter) viability, CellTiter-Fluor protease fluorescence, 24 h | Potency, µM (titrated, usually from 56.7 µM), most hits filed as cytotoxic | 400,000 compounds, 0.49% hits | AID 651635; also: nearly all actives have a fitted effect of over 40% in size
HT1080-NT tox – kills 2HG-producing HT-1080-NT fibrosarcoma cells; AID 686970; HT-1080-NT fibrosarcoma viability, CellTiter-Glo ATP luminescence, 48 h; Potency, µM (doses to about 46.1 µM), actives largely listed as cytotoxic; 360,000 compounds, 1.6% hits;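 also: NT is the 2HG producing partner of a matched IDH1 knockdown line; nearly all actives have a fitted effect of over 55% in size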
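A 48-hour cytotoxicity screen used HT-1080-NT cells plated 2 hours before compound delivery. ATP-based CellTiter-Glo luminescence measured viability, normalized to DMSO and no-cell controls.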
TGFb SMAD3 inh – blocks TGF-b signaling | HepG2 CAGA-GFP TGF-b/SMAD3 reporter, GFP fluorescence, 18 h; TGF-beta stimulated, 500 pg/mL final | Potency, µM (series often up to 46.1 µM), hits mostly inhibitors | 410,000 compounds, 1.2% hits; also: nearly all actives have a fitted effect of over 65% in size
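Cell-based qHTS in HEPG2 carrying a CAGA-GFP Smad reporter; compounds added before 500 pg/mL final TGF-beta, 18 h incubation at 37 degrees C, GFP fluorescence quantified per cell by imaging cytometry.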
Numbers stand for hits; 0 = inactive; ? = inconclusive; - = not tested or not shown; ! = repeats disagree. Calls follow the shape of the dose curve; as a rule, active = well fitted curve in the direction sought with a large enough effect; inconclusive = small, poorly fitted or top-dose-only effect, or another doubt; inactive = no such curve, though single readings can be large; an effect the other way counts as inactive or inconclusive.

SMILES	HepG2 viability	HT1080 IDH1KD tx	ATXN2 expr inh	S2 tox	HT1080-NT tox	TGFb SMAD3 inh
Oc1cccc(-c2csc(C(O)(c3ccccc3)C(F)(F)F)n2)c1 (stereo unspecified)	0	0	0	0	?	?
O=C1C=CC(=O)N1c1ccccc1N1C(=O)C=CC1=O	0	5.8µM	?	35.5µM	6.51µM	?
Cc1ccc(C(=O)N/N=C/c2ccc(-c3cccc(C(F)(F)F)c3)o2)cn1	0	2.1µM	0	0	?	?
COc1ccccc1NC(=O)N1CCN(c2ccc3nnc(-c4ccc(F)cc4)n3n2)CC1	0	?	18µM!	-	26µM	?
CCc1ccc(NC(=O)c2cc(=O)c3ccc(C)c(C)c3o2)cc1	0	-	0	0	-	0
Oc1ccccc1N=Cc1c(O)ccc2oc3c(c12)CCCC3	0	0	-	?	0	12.6µM
Cc1c(C(=O)C(=O)N2CC=C(c3ccccc3)CC2)c2ccccc2n1C	0	2.3µM	0	0	2.6µM	0
CCC(=O)c1ccccc1OCCCN1CCC(Cc2ccccc2)CC1	0	?	?	?	18.4µM	?
Cc1nn(C(=O)c2cccc(F)c2)c(C)c1S(=O)(=O)N1CCCCCC1	0	-	0	0	-	0
CC1OC(CC(=O)O)CC2=C1C(=O)c1c(O)cccc1C2=O (stereo unspecified)	0.5µM	0.26µM	1.2µM	0.95µM	1.3µM	?
CCOc1ccc(NC(=O)CC2C(=O)N(c3ccc(F)cc3)C(=O)N2CCc2sccc2C)cc1 (stereo unspecified)	0	-	0	?	-	?
CN(C(=O)/C(N=Nc1cccc(C(F)(F)F)c1)=C(\O)C(F)(F)F)c1ccccc1	0	?	0	0	11µM	?
COCCn1c(/C=C/c2ccccc2)nc2ccccc21	0	0	0	0	0	0
CCCN1C(=O)C(=O)c2cc(Cl)ccc21	0	15µM	?	?	15µM	13µM
C/C=C1\COC(C(=O)NCc2cccc(OC)c2OC)(C(F)(F)F)C=C1C=C1CCCCC1 (stereo unspecified)	0	?	0	0	?	?
COc1ccc(OC)c(NC(=O)c2oc3c(c2C)-c2nn(Cc4ccc(Cl)cc4)cc2CC3)c1	0	-	-	-	-	0
Cn1nnnc1SCC(=O)NCCc1ccc(Cl)cc1	16µM	0	0	0	0	0
Cc1ccc(CNc2ccc3nnc(-c4ccccc4)n3n2)cc1	0	0	0	0	0	0
COc1ccccc1N1CCN(c2cc(=O)n(Cc3ccc(F)cc3)c(=O)[nH]2)CC1	0	?	0	?	12µM	0
N#Cc1ccsc1NC(=O)c1ccc(Cl)c([N+](=O)[O-])c1	0	0	-	0	0	7.08µM
CC(C)(C)OC(=O)N1CCC(c2nnc(SCc3ccccc3)o2)CC1	0	-	0	0	-	0
O=C1c2cc([N+](=O)[O-])cc3cc([N+](=O)[O-])cc(c23)C(=O)N1c1ccccn1	0	0	?	?	0	5.6µM
COc1nc(Nc2ccc(O)cc2)nc(OC(C(F)(F)F)C(F)(F)F)n1	0	0	0	0	0	?
CC(=O)Nc1ccc(-c2ccnc3c2CC(C(=O)Nc2cccc(C(F)(F)F)c2)O3)cc1 (stereo unspecified)	0	16µM	?	?	?	?
CCC1(C2CCN(C(=O)c3cc(F)ccc3F)CC2)NC(=O)N(CCc2scnc2C)C1=O (stereo unspecified)	-	-	-	0	-	-
SMILES	HepG2 viability	HT1080 IDH1KD tx	ATXN2 expr inh	S2 tox	HT1080-NT tox	TGFb SMAD3 inh
c1ccc(-c2csc3ncnc(Sc4nnnn4-c4ccccc4)c23)cc1	0	-	-	-	-	11µM
c1cc2cc(CNc3nc(NCC4CC4)nc4ccsc34)ccc2o1	0	13µM	?	-	?	?
Cc1cccc(CN2CC34C=CC(CC3S2(=O)=O)O4)c1 (stereo unspecified)	0	-	-	-	-	0
Cc1ccc(/C=C/C(=O)c2c(C)cc(C)[nH]c2=O)cc1	0	10µM	?	?	?	0
CCOC(=O)C1(Cc2ccc(OC)cc2)CCN(C(=O)c2ccc3[nH]ccc3c2)CC1	0	25.9µM	-	0	13µM	?
C=CCN(c1ccccc1)S(=O)(=O)c1cccc(C(=O)NCC(c2ccccc2OC)N2CCCC2)c1 (stereo unspecified)	0	?	?	?	23µM	0
N#CC1=C(SCC(=O)Nc2ccccc2)NC(=O)CC1c1ccco1 (stereo unspecified)	0	?	0	0	14µM	0
COP1(=O)CC(O)C(O)C(COCc2ccccc2)O1 (stereo unspecified)	0	-	-	-	-	0
Cc1ccc(OCCn2nnc3sc4c(c3c2=O)CCC(C)C4)cc1 (stereo unspecified)	0	-	0	0	-	0
Cc1ccc2c(CN(C)Cc3ccccc3)cc(=O)oc2c1	0	0	0	0	?	0
Cc1ccc2nc(-c3ccc(O)c(O)c3)cn2c1	0	?	?	0	0	0
O=C(Nc1cccc(-c2ccc(F)cc2)c1)C1CCCN(Cc2cccnc2)C1 (stereo unspecified)	0	18µM	0	0	?	0
COc1ccc(N2CCN(CCCNC(=O)c3ccc4nc(Cc5ccccc5)oc4c3)CC2)cc1	0	-	16µM	10µM	-	0
CNC(=O)C1CCC(Cn2c(=O)c3sccc3n(CC(=O)Nc3cc(C)cc(C)c3)c2=O)CC1 (stereo unspecified)	0	-	0	0	-	0
COc1ccc(CCN2C(=O)C=CC2=O)cc1OC	0	6.51µM	?	?	?	?
FC(F)(F)c1cnc(NNC(=S)Nc2ccccc2Cl)c(Cl)c1	0	?	6µM	0	?	7.1µM
O=c1c2cn[nH]c2nc(SCc2ccc3c(c2)OCCO3)n1-c1ccccc1	0	20.6µM	0	0	?	0
O=c1cnc2ccccc2n1Cc1ccc(Br)cc1	0	?	0	0	?	0
COc1cccc(Cc2nc3ccccc3nc2SCC(=O)N2CCCc3ccccc32)c1	0	-	-	-	-	0
CC(C)(C)OC(=O)CNC(=O)c1[nH]cnc1C(=O)Nc1ccc(CNC(=O)OC(C)(C)C)cc1	0	21µM	32µM	?	?	?
CCC1=Nc2cc(C(=O)NCc3cccnc3)ccc2Sc2ccc(C)cc21	0	2.6µM	0	0	2.3µM	0
CC1CCCCN1C(=O)c1ccc2c(c1)N(Cc1ccc(Cl)cc1)C(=O)c1ccccc1S2=O (stereo unspecified)	0	-	0	0	-	?

High-throughput results deposited in PubChem BioAssay by National Center for Advancing Translational Sciences (NCATS).
